According to PubChem BioAssay (NCATS):
Results filed as inconclusive are left out. Where a call stands in place of a potency, no number is given. Activity calls are given as the source filed them. Calls follow the shape of the dose curve; as a rule, active = well fitted curve in the direction sought with a large enough effect; inconclusive = small, poorly fitted or top-dose-only effect, or another doubt; inactive = no such curve, though single readings can be large; an effect the other way counts as inactive or inconclusive.

Tests used:
[1] = Quantitative High-Throughput drug screen in 47 multiple myeloma cell lines against the NCATS MIPE library collection: KMM1_JCRB cell viability assay (AID 1918960); also: nearly all actives have a fitted effect of over 30% in size; also: potency is read from the fitted curve at half-maximal effect
How it was run: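 Here, 48 h treatment with MIPE 4.0 agents at 37 °C preceded an ATP luminescence read. Plating density was 500 cells per well.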

[2] = Quantitative High-Throughput drug screen in 47 multiple myeloma cell lines against the NCATS MIPE library collection: KHM11_PLB cell viability assay (AID 1918962); also: nearly all actives have a fitted effect of over 35% in size; also: potency is read from the fitted curve at half-maximal effect
How it was run: (§1)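 Primary qHTS used for cherry-picking: cells at 500/well, library compounds for 48 h (37C, 5% CO2), luminescent ATP assay.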

[3] = Quantitative High-Throughput drug screen in 47 multiple myeloma cell lines against the NCATS MIPE library collection: JIM3_ECACC cell viability assay (AID 1918963; also: nearly all actives have a fitted effect of over 35% in size; also: potency is read from the fitted curve at half-maximal effect)
How it was run: as §1

[4] = Quantitative High-Throughput drug screen in 47 multiple myeloma cell lines against the NCATS MIPE library collection: JIM1_ECACC cell viability assay (AID 1918964; also: potency is read from the fitted curve at half-maximal effect)
How it was run: as §1

[5] = Quantitative High-Throughput drug screen in 47 multiple myeloma cell lines against the NCATS MIPE library collection: INA6_PLB cell viability assay (AID 1918965; also: nearly all actives have a fitted effect of over 55% in size; also: potency is read from the fitted curve at half-maximal effect)
How it was run: (§2)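 We plated 500 myeloma cells per well, pinned in MIPE 4.0 compounds, and incubated for 48 hours at 37C. ATP was then quantified with CellTiter-Glo, with DMSO and media-only wells defining 100% and 0%.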

[6] = Quantitative High-Throughput drug screen in 47 multiple myeloma cell lines against the NCATS MIPE library collection: JJN3_DSMZ cell viability assay (AID 1918966; also: nearly all actives have a fitted effect of over 50% in size; also: potency is read from the fitted curve at half-maximal effect)
How it was run: as §1

[7] = Quantitative High-Throughput drug screen in 47 multiple myeloma cell lines against the NCATS MIPE library collection: H1112_PLB cell viability assay (AID 1918967; also: nearly all actives have a fitted effect of over 30% in size; also: potency is read from the fitted curve at half-maximal effect)
How it was run: as §1

[8] = Quantitative High-Throughput drug screen in 47 multiple myeloma cell lines against the NCATS MIPE library collection: Karpas25_ECACC cell viability assay (AID 1918968; also: nearly all actives have a fitted effect of over 35% in size; also: potency is read from the fitted curve at half-maximal effect)
How it was run: as §1

[9] = Quantitative High-Throughput drug screen in 47 multiple myeloma cell lines against the NCATS MIPE library collection: KMS12BM_JCRB cell viability assay (AID 1918971); also: nearly all actives have a fitted effect of over 35% in size; also: potency is read from the fitted curve at half-maximal effect
How it was run: (§3)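 Myeloma cell lines, 500 cells per well, exposed to MIPE 4.0 library compounds for 48 h at 37C, 5% CO2. Viability from ATP by CellTiter-Glo luminescence; normalised to DMSO (100%) and media-only (0%) wells.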

[10] = Quantitative High-Throughput drug screen in 47 multiple myeloma cell lines against the NCATS MIPE library collection: KMS12PE_JCRB cell viability assay (AID 1918972); also: nearly all actives have a fitted effect of over 30% in size; also: potency is read from the fitted curve at half-maximal effect
How it was run: as §2

[11] = Quantitative High-Throughput drug screen in 47 multiple myeloma cell lines against the NCATS MIPE library collection: KMS26_JCRB cell viability assay (AID 1918975); also: nearly all actives have a fitted effect of over 45% in size; also: potency is read from the fitted curve at half-maximal effect
How it was run: as §3

[12] = Quantitative High-Throughput drug screen in 47 multiple myeloma cell lines against the NCATS MIPE library collection: MOLP8_DSMZ cell viability assay (AID 1918977); also: nearly all actives have a fitted effect of over 45% in size; also: potency is read from the fitted curve at half-maximal effect
How it was run: (§4)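 Plated at 500 cells per well, myeloma lines received MIPE 4.0 compounds by pin tool. Following 48 h culture at 37 °C, CellTiter-Glo luminescence gave viability relative to DMSO and media-only controls.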

[13] = Quantitative High-Throughput drug screen in 47 multiple myeloma cell lines against the NCATS MIPE library collection: NCIH929_DSMZ cell viability assay (AID 1918978); also: nearly all actives have a fitted effect of over 35% in size; also: potency is read from the fitted curve at half-maximal effect
How it was run: as §4

[14] = Quantitative High-Throughput drug screen in 47 multiple myeloma cell lines against the NCATS MIPE library collection: MM1S_ATCC cell viability assay (AID 1918980); also: nearly all actives have a fitted effect of over 45% in size; also: potency is read from the fitted curve at half-maximal effect
How it was run: as §4

[15] = Quantitative High-Throughput drug screen in 47 multiple myeloma cell lines against the NCATS MIPE library collection: Karpas417_ECACC cell viability assay (AID 1918961); settings: Karpas417 myeloma viability, CellTiter-Glo ATP luminescence, 48 h; viability (% of DMSO): at 45.8 µM (top of the series)
How it was run: as §2

[16] = Quantitative High-Throughput drug screen in 47 multiple myeloma cell lines against the NCATS MIPE library collection: MMM1_PLB cell viability assay (AID 1918976); also: nearly all actives have a fitted effect of over 35% in size; also: potency is read from the fitted curve at half-maximal effect
How it was run: as §4

[17] = Quantitative High-Throughput drug screen in 47 multiple myeloma cell lines against the NCATS MIPE library collection: OCIMY1_PLB cell viability assay (AID 1918979); also: nearly all actives have a fitted effect of over 35% in size; also: potency is read from the fitted curve at half-maximal effect
How it was run: as §4

[18] = Quantitative High-Throughput drug screen in 47 multiple myeloma cell lines against the NCATS MIPE library collection: MM1R_ATCC cell viability assay (AID 1918981); also: nearly all actives have a fitted effect of over 35% in size; also: potency is read from the fitted curve at half-maximal effect
How it was run: as §4

[19] = Quantitative High-Throughput drug screen in 47 multiple myeloma cell lines against the NCATS MIPE library collection: KMS27_JCRB cell viability assay (AID 1918970); also: nearly all actives have a fitted effect of over 30% in size; also: potency is read from the fitted curve at half-maximal effect
How it was run: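 Luminescent ATP read-out (CellTiter-Glo, 5 min at room temperature) after 48 h compound exposure of 500 KMS27_JCRB cells per well; DMSO wells define full viability and media-only wells zero.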

[20] = Quantitative High-Throughput drug screen in 47 multiple myeloma cell lines against the NCATS MIPE library collection: KMS20_JCRB cell viability assay (AID 1918973); also: nearly all actives have a fitted effect of over 45% in size
How it was run: as §1

NC1(c2ccc(-c3nc4ccn5c(=O)[nH]nc5c4cc3-c3ccccc3)cc2)CCC1
Potency [1]: 1.87 µM (active) | Potency [2]: 5.9 µM (active) | Potency [3]: 0.662 µM (active) | Potency [4]: 1.48 µM (active) | Potency [5]: 11.8 µM (active) | Potency [6]: 5.26 µM (active) | Potency [7]: 0.0833 µM (active) | Potency [8]: 5.26 µM (active) | Potency [9]: 23.5 µM (active) | Potency [10]: 0.296 µM (active) | Potency [11]: 14.8 µM (active) | Potency [12]: 3.72 µM (active) | Potency [13]: 0.059 µM (active) | Potency [14]: 0.662 µM (active)

C#CCN[C@@H]1CCc2ccccc21
Potency [1]: inactive | Potency [15]: inactive | Potency [2]: inactive | Potency [3]: inactive | Potency [7]: inactive | Potency [9]: 11.8 µM (active) | Potency [10]: inactive | Potency [11]: inactive | Potency [16]: 23.5 µM (active) | Potency [13]: inactive | Potency [17]: inactive | Potency [14]: inactive | Potency [18]: inactive

Nc1nc(N)nc(-c2cc(Cl)ccc2Cl)n1
Potency [1]: inactive | Potency [15]: inactive | Potency [2]: inactive | Potency [3]: inactive | Potency [6]: inactive | Potency [7]: inactive | Potency [19]: inactive | Potency [9]: inactive | Potency [12]: inactive | Potency [13]: inactive | Potency [17]: inactive | Potency [18]: inactive

O=C(O)c1cc(=O)[nH]c(=O)[nH]1
Potency [1]: inactive | Potency [15]: inactive | Potency [2]: inactive | Potency [3]: inactive | Potency [5]: inactive | Potency [19]: inactive | Potency [10]: inactive | Potency [11]: inactive | Potency [13]: inactive | Potency [14]: inactive

Cc1onc(-c2ccccc2Cl)c1C(=O)N[C@@H]1C(=O)N2[C@@H]1SC(C)(C)[C@@H]2C(=O)O
Potency [1]: inactive | Potency [15]: inactive | Potency [2]: inactive | Potency [3]: inactive | Potency [8]: inactive | Potency [19]: inactive | Potency [9]: inactive | Potency [13]: inactive | Potency [17]: inactive | Potency [14]: 14.8 µM (active) | Potency [18]: inactive

Nc1nc(=S)c2[nH]cnc2[nH]1
Potency [1]: inactive | Potency [15]: inactive | Potency [2]: 4.18 µM (active) | Potency [3]: 9.35 µM (active) | Potency [5]: 0.469 µM (active) | Potency [6]: 4.69 µM (active) | Potency [7]: 14.8 µM (active) | Potency [19]: inactive | Potency [9]: 5.9 µM (active) | Potency [11]: 6.62 µM (active) | Potency [12]: 3.32 µM (active) | Potency [13]: 1.32 µM (active) | Potency [17]: 8.33 µM (active) | Potency [14]: 3.72 µM (active)

O=P(O)(O)C(O)(Cc1cccnc1)P(=O)(O)O
Potency [1]: inactive | Potency [2]: inactive | Potency [3]: inactive | Potency [7]: inactive | Potency [19]: inactive | Potency [10]: inactive | Potency [11]: 0.0017 µM (active) | Potency [13]: inactive | Potency [17]: inactive | Potency [14]: inactive

CCCCc1oc2ccc(NS(C)(=O)=O)cc2c1C(=O)c1ccc(OCCCN(CCCC)CCCC)cc1
Potency [1]: 20.9 µM (active) | Potency [3]: 18.7 µM (active) | Potency [4]: 10.5 µM (active) | Potency [5]: 9.35 µM (active) | Potency [6]: 14.8 µM (active) | Potency [19]: 14.8 µM (active) | Potency [9]: 14.8 µM (active) | Potency [10]: 9.35 µM (active) | Potency [11]: 14.8 µM (active) | Potency [12]: 16.6 µM (active) | Potency [13]: 18.7 µM (active) | Potency [17]: 20.9 µM (active) | Potency [14]: 20.9 µM (active)

CNCC[C@H](Oc1cccc2ccccc12)c1cccs1
Potency [1]: 26.4 µM (active) | Potency [2]: 5.26 µM (active) | Potency [3]: 5.26 µM (active) | Potency [5]: 7.43 µM (active) | Potency [7]: 2.35 µM (active) | Potency [8]: 2.96 µM (active) | Potency [19]: 23.5 µM (active) | Potency [9]: 18.7 µM (active) | Potency [11]: 7.43 µM (active) | Potency [12]: 18.7 µM (active) | Potency [13]: 1.87 µM (active) | Potency [14]: 2.35 µM (active) | Potency [18]: 14.8 µM (active)

NNC(=O)c1ccncc1
Potency [1]: inactive | Potency [2]: inactive | Potency [3]: inactive | Potency [4]: inactive | Potency [5]: inactive | Potency [7]: inactive | Potency [8]: inactive | Potency [19]: inactive | Potency [9]: inactive | Potency [10]: inactive | Potency [11]: inactive | Potency [12]: inactive | Potency [13]: inactive | Potency [18]: inactive

CCCc1nc(C)c2c(=O)[nH]c(-c3cc(S(=O)(=O)N4CCN(CC)CC4)ccc3OCC)nn12
Potency [1]: 3.72 µM (active) | Potency [2]: 9.35 µM (active) | Potency [3]: 9.35 µM (active) | Potency [4]: 5.26 µM (active) | Potency [5]: 4.18 µM (active) | Potency [6]: 4.18 µM (active) | Potency [7]: 10.5 µM (active) | Potency [19]: 4.69 µM (active) | Potency [9]: 5.26 µM (active) | Potency [10]: 2.96 µM (active) | Potency [11]: 4.69 µM (active) | Potency [16]: 6.62 µM (active) | Potency [12]: 5.26 µM (active) | Potency [13]: 3.72 µM (active) | Potency [17]: 4.69 µM (active) | Potency [14]: 4.69 µM (active) | Potency [18]: 4.18 µM (active)

Cn1c(=O)c2c(ncn2CC(O)CO)n(C)c1=O (stereo unspecified)
Potency [1]: inactive | Potency [2]: inactive | Potency [3]: inactive | Potency [4]: inactive | Potency [5]: inactive | Potency [7]: inactive | Potency [19]: inactive | Potency [9]: inactive | Potency [10]: inactive | Potency [11]: inactive | Potency [16]: inactive | Potency [12]: inactive | Potency [13]: inactive | Potency [14]: inactive | Potency [18]: inactive

C[C@@H](NCCCc1cccc(C(F)(F)F)c1)c1cccc2ccccc12
Potency [1]: inactive | Potency [2]: inactive | Potency [3]: 13.2 µM (active) | Potency [7]: inactive | Potency [19]: inactive | Potency [9]: inactive | Potency [10]: 18.7 µM (active) | Potency [20]: inactive | Potency [11]: inactive | Potency [12]: inactive | Potency [13]: inactive | Potency [17]: inactive | Potency [18]: inactive

Cc1oc(=O)oc1CN1CCN(c2cc3c(cc2F)c(=O)c(C(=O)O)c2n3C(C)S2)CC1 (stereo unspecified)
Potency [1]: inactive | Potency [2]: inactive | Potency [3]: inactive | Potency [4]: inactive | Potency [6]: 14.8 µM (active) | Potency [8]: inactive | Potency [19]: inactive | Potency [9]: 13.2 µM (active) | Potency [10]: inactive | Potency [13]: inactive | Potency [17]: inactive | Potency [18]: inactive
